PubChem BioAssay (NCI)
About 83,000 compounds went through this panel and 20% of them were active in at least one assay; those are over-represented in the sample as a whole.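 Cells were grown in 96-well plates and exposed to the test compound at a single concentration for 48 hours; results are reported as percent growth, with values below 10 considered active.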 Calls of active or inactive are those of the source.

test system: HL-60(TB) leukemia; experiment: NCI-60 one-dose screen, 48 h (100 = growth as untreated, 0 = no growth, -100 = all killed); conditions: 10 µM unless noted

Row | Structure (SMILES) | growth
1 | COc1cc(/C=C/C(=O)c2ccc(Cl)cc2)ccc1OS(=O)(=O)c1ccc(C)cc1 | 75.2% (inactive)
2 | O=C(N/N=C\c1ccc(-c2ccc(Br)cc2)o1)c1cc2oc(-c3cccc(C(F)(F)F)c3)cc2[nH]1 | 146% (inactive)
3 | CC(=O)c1c(Nc2ccc(F)c(F)c2F)[nH]c2c(F)cc(F)cc2c1=O | -48% (active)
4 | CCCCCCCC1(C)NC(=O)NC1=O (stereo not given) | 100% (inactive)
5 | OC1CCCN(Cc2ccccc2)C1 (stereo not given) | 114% (inactive)
6 | O=C(/C=C\c1ccc(OCCCCCC[P+](c2ccccc2)(c2ccccc2)c2ccccc2)cc1)c1ccc2c(c1)OCCO2 | -13.2% (active)
7 | CCc1ccc(-c2nnc(COc3ccc(-c4nc5cc(Cl)c(Cl)cc5[nH]4)cc3OC)o2)cc1 | 105% (inactive)
8 | Cc1cc2c(cc1C)N(C(=O)CCl)CC(=O)N2 | 8.25% (active)
9 | COc1ccc(-n2nc(C)c3c(Nc4ccc(NC(=O)Nc5c(Cl)cccc5Cl)cc4)ncnc32)cc1 | 97.8% (inactive)
10 | O=C(O)/C(=C/c1ccc(O)cc1)c1ccccc1 | 96% (inactive)
11 | Cc1cc(C)nc(NS(=O)(=O)c2ccc(Nc3nc4nc(SCc5ccccc5)nc(-c5ccc(O)cc5)c4c(=O)[nH]3)cc2)n1 | 86.3% (inactive)
12 | Cc1cc2c(c(C)c1Cl)C(=O)/C(=C/c1ccco1)O2 | 97.5% (inactive)
13 | Clc1cccc(Nc2ncnc3ccc(-c4cncc(-n5cnnn5)c4)cc23)c1 | 86.6% (inactive)
14 | CC(C)(CCCN=C(N)Nc1ccc(Cl)cc1)c1ccc(F)cc1 | 93.4% (inactive)
15 | CCCn1cnc2c(c1=N)C(c1ccc(F)cc1)c1sc3c(F)cccc3c1O2 (stereo not given) | 3.36% (active)
16 | CC(=O)C1CCC2C3CC(C)=C4CC(O)CCC4(C)C3CCC12C (stereo not given) | 98.7% (inactive)
17 | C=CC1(C)C(O[Si](C)(C)C(C)(C)C)CC2C3OC(=O)NC31c1cccc3c1[C@H](C(=O)N3C)C2(C)C (stereo not given in full) | 22.9% (inactive)
18 | CC(=O)Nc1ccc2nc3ccc(NC(C)=O)cc3[n+](-c3ccccc3)c2c1 | 4% (active)
19 | COc1ccc(-c2csc(NC(=O)CO[N+](=O)[O-])n2)cc1 | 107% (inactive)
20 | C=C1C(=O)O[C@H]2[C@H]1CC/C(COC(=O)c1c[nH]c3ccccc13)=C\CC[C@@]1(C)O[C@@H]21 | -25.9% (active)

Row | Structure (SMILES) | growth
21 | C=C1CC[C@H](C(C)C)[C@@H]2[C@H]1[C@H]1CC(=C)[C@@H](O)CC[C@@](C)(O)[C@@H]2O1 | 103% (inactive)
22 | COc1ccc(C(=O)C(CN(C)C)CN(C)C)cc1 | 3.54% (active)
23 | c1ccc(-c2oc(-c3ccccc3)c3ccccc23)cc1 | 109% (inactive)
24 | CC(C)[C@H]1COC(=O)N1[C@@H]1C(=O)N([C@@H](CCC(=O)N2CCN(C3CCCC3)CC2)C(=O)N[C@@H]2CCCc3ccccc32)[C@@H]1/C=C/c1cccc(Cl)c1 | 5.13% (active)
25 | CC(=O)Oc1ccc(/C(=C(\C)c2ccc(Cl)cc2)c2ccc(OCCN3CCCCC3)cc2)cc1 | 27.4% (inactive)
26 | O=C1Nc2ccccc2/C1=C/c1cccn1C(=O)c1ccc(Cl)s1 | 57.3% (inactive)
27 | COc1ccc(C2C3=C(COC3=O)N(CCO)c3cc4c(cc32)OCO4)cc1OC (stereo not given) | 65.7% (inactive)
28 | O=c1ccc2ccc(OCCN3CCCCC3)cc2o1 | -28% (active)
29 | CCN(c1cc(-c2ccc(CN3CCC(/C=C/S(=O)(=O)c4ccccc4)CC3)cc2)cc(C(=O)NCc2c(C)cc(C)[nH]c2=O)c1C)C1CCOCC1 | 23.4% (inactive)
30 | O=S(=O)(NCCNc1nccc(-c2c(-c3cccc(F)c3)nc3sccn23)n1)c1ccc(Cl)cc1 | 95.9% (inactive)
31 | COc1ccc(/C=C/c2cc(N3CCOCC3)c3cc(F)c(F)cc3n2)cc1OC | -8.49% (active)
32 | N#C/C(=C\c1cccc2cnccc12)n1nnc2cccc(F)c21 | 1.65% (active)
33 | C#C[C@]1(O)CC[C@H]2[C@@H]3CC=C4c5sc(-c6cccc(C)c6)nc5CC[C@]4(C)[C@H]3CC[C@@]21C | 71.8% (inactive)
34 | CCCn1c(=O)[nH]c(N)c([C@H]2c3ccccc3Oc3[nH]c(=O)n(CCC)c(=O)c32)c1=O | 32.9% (inactive)
35 | O=C(NO)c1ccc(Cn2c(=O)n(CCc3ccccc3)c(=O)c3ccccc32)cc1 | 36.2% (inactive)
36 | CN1CCCCC1CCN1c2ccccc2Sc2ccc(Br)cc21 (stereo not given) | 34.9% (inactive)
37 | CCOc1nc(-c2ccccc2)cc2c(O)c(C(=O)N/N=C/c3ccc(O)cc3O)[nH]c(=O)c12 | 19.7% (inactive)
38 | O=C(CCc1nnc2sc(/C=C\c3ccccc3)nn12)c1nc2ccccc2[nH]1 | 99.8% (inactive)
39 | ClCCOCCn1cnc2c(Cl)nc(Cl)nc21 | 40.9% (inactive)
40 | O=C1C(=O)c2c(nc3ccc(C(F)(F)F)cn23)-c2ccccc21 | -47% (active)
